Most compounds without a hit are left out; they make up all but 2.8% or so of the library.
Shn3 inh set2: reduction of Shn3 3'UTR firefly luciferase signal, primary screen, Schnurri-3 inhibitor project, cell-based, Clone20 osteoblasts, set 2; inhibition, % at 12.5 µM; 0.52% of 360,000 active; Clone20 osteoblast Shn3 3'UTR firefly luciferase, 24 h;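 active = mean inhibition of at least 75% with every replicate also reaching 75%; inconclusive = mean inhibition at least 75% but some replicate below; inactive = mean inhibition below 75%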;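 also: 0% = median of neutral control wells and 100% = pilot-screen positive control compound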
PAX8 reporter: inhibitors of PAX8-driven TPO luciferase reporter, primary screen, RMG-I cells, single concentration. 1.2% of 360,000 active. SteadyGlo, 24 h. inhibition, % at 12.6 µM;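 active = mean replicate inhibition at least 60% with every replicate also reaching 60%; inconclusive = only one of the two criteria is met; inactive = mean below 60% and not all replicates reaching 60%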;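 also: luciferase light reporting Pax8 driven TPO promoter activity; plate controls were median of neutral control wells for no effect and mitoxantrone controls for full effect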
N-glyco inh: increase of ERlucT glycosylation luciferase signal, primary screen, N-linked glycosylation inhibitor project, D54 ERlucT cells, luminescence, set 2; D54 ERlucT glycosylation luciferase reporter, 24 h; percent of 100 nM tunicamycin response; reporter increase, % at 12.5 µM; 0.23% of 360,000 active; AID 588692, 2011;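 active = mean luciferase reporter signal, scaled so untreated is 0 and the glycosylation-blocking control 100, at or above a set limit in every replicate; inconclusive = mean reaches the limit but not every replicate does; inactive = mean below the limit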;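 also: luciferase carries N-glycosylation sites so blocking glycosylation raises the light; 0% = median of neutral control wells and 100% = median of 100 nM tunicamycin wells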
Env fusion inh: inhibitors of HIV-1 Env-driven cell-cell fusion, primary screen, HeLa-JRFL effector, CEM21 target cells, luciferase; 1.1% of 360,000 active; inhibition, % at 12.3 µM; AID 651610, 2012;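 active = mean replicate inhibition score of at least 50 and every replicate individually at or above 50; inconclusive = only one of the two criteria met; inactive = mean below 50 and not all replicates reaching 50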;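 also: 0% = plate neutral controls and 100% = maraviroc near 300 nM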
EBV LMP1 NFkB: EBV LMP1-driven NF-kappaB luciferase reporter inhibitors, primary screen, cell-based, luminescence, single point; inhibition, % at 12.5 µM; 0.69% of 350,000 active; LMP1-induced NF-kappaB luciferase reporter cells; in the data active = inhibition above about 41%; inconclusive = no clear call, values can overlap the other calls;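 also: 0% = neutral control wells and 100% = reference inhibitor control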
NSD2 HMT inh: NSD2 histone methyltransferase inhibitors, primary screen, biochemical, AlphaScreen, single concentration, set 2; Histone-lysine N-methyltransferase NSD2 (Homo sapiens), O96028; NSD2 peptide methylation, 120 min; inhibition, % at 12.5 µM; 0.54% of 310,000 active; in the data active = inhibition above about 50%
Target sequence (O96028 whole entry, looked up): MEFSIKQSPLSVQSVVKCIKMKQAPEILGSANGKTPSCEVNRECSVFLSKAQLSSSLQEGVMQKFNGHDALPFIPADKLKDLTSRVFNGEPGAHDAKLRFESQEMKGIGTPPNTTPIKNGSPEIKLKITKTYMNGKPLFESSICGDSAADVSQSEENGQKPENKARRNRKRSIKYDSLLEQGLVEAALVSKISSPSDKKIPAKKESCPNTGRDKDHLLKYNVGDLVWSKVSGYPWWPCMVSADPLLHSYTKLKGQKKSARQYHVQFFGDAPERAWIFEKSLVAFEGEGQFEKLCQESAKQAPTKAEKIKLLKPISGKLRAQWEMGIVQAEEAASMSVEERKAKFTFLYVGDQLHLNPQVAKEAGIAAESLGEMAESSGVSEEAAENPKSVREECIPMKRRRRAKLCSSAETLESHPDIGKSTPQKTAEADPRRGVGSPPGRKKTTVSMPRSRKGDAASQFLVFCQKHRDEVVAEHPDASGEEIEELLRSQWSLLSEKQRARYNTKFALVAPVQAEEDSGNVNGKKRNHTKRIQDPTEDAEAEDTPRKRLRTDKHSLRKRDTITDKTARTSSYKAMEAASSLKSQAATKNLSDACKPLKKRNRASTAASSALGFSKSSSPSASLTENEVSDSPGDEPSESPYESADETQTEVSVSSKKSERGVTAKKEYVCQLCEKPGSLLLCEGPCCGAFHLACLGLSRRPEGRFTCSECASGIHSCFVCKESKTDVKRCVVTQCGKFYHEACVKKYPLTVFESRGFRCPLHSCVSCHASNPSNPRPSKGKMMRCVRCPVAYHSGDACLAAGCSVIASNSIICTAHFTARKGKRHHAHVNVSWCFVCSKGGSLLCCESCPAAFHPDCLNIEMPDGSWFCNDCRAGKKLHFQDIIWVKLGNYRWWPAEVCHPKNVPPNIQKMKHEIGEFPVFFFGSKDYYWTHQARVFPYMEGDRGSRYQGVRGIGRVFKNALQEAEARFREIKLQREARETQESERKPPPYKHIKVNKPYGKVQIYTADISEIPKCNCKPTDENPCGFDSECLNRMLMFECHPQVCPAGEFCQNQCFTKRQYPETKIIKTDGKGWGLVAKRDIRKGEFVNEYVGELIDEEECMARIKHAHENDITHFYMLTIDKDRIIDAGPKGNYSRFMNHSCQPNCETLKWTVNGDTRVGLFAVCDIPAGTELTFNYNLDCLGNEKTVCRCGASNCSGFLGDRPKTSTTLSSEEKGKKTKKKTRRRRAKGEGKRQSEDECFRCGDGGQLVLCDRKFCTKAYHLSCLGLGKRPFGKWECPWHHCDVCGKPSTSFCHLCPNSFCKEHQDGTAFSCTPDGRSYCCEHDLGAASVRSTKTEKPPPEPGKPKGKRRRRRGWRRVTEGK
* hit, by the source's call; ? = inconclusive; . = not tested or not shown; ! = not confirmed by another sample; [ ] = dose if it differs, or a comment.

SMILES	Shn3 inh set2	PAX8 reporter	N-glyco inh	Env fusion inh	EBV LMP1 NFkB	NSD2 HMT inh
Cc1ccc(S(=O)(=O)N(C)C[C@@H]2Oc3cc(C4=CCCC4)ccc3S(=O)(=O)N([C@@H](C)CO)C[C@H]2C)cc1	.	71*	.	58*[16.7 µM]	.	.
COc1cccc2cc(-c3nnc(-c4ccccc4)o3)c(=O)oc12	16	-71	-11	20	50*	-3
CSc1ncc(Cl)c(C(=O)Nc2nnc(SC/C=C/c3ccccc3)s2)n1	-37	.	0	-21	0	8
Cc1cccc(-c2ccc([C@@H]3[C@H](CO)N4CCCCN(C(=O)NC(C)C)C[C@@H]34)cc2)c1	.	1	.	.	.	.
CNC(=O)C[C@@H]1CC[C@@H]2[C@@H](COc3ccc(NC(=O)C4CC4)cc3C(=O)N2C)O1	.	-9	.	11[16.7 µM]	.	.
CCOCCCNC(=O)/C(C#N)=C/c1cc(OC)c(O)c([N+](=O)[O-])c1	-7	5	17	-36	-6	6
Cc1ccccc1OCc1n(CC(=O)OC2CC(C)CCC2C(C)C)c2ccccc2[n+]1C (stereo not given)	6	105*	-6	71*	-4	29
CC(C)CCNc1nc(-c2ccco2)c2c(c1C#N)CCCC2	2	.	1	.	-7	-4
CCCN(C)C[C@H]1OCCCC[C@@H](C)Oc2ccc(NC(=O)Nc3ccc(C(F)(F)F)cc3)cc2C(=O)N([C@H](C)CO)C[C@H]1C	.	82*	.	8[16.7 µM]	.	.
O=C(Nc1cc(F)ccc1F)N[C@H]1CC[C@@H](CCn2cc(C3CC3)nn2)O[C@@H]1CO	.	-4	.	-1[16.7 µM]	.	.
COc1cccc(C(Nc2ccccc2)c2ccc3ccc(C)nc3c2O)c1 (stereo not given)	.	66*	.	-10	.	.
COc1ccc(S(=O)(=O)Nc2ccc3c(c2)CC(=O)N([C@@H](C)CO)C[C@H](C)[C@@H](CN(C)S(=O)(=O)c2ccccc2)O3)cc1	.	-2	.	-8[16.7 µM]	.	.
C[C@H]1CN([C@@H](C)CO)C(=O)c2cc(C#CC3CC3)cnc2O[C@H]1CN(C)C(=O)c1ccncc1	.	.	.	-6[16.7 µM]	.	.
CCOc1ccc2nc(SC3CC(=O)N(c4ccc(C)cc4)C3=O)sc2c1 (stereo not given)	96*	.	2	.	-1	-1
COc1cccc(S(=O)(=O)Nc2ccc3c(c2)[C@@H]2C[C@@H](CC(=O)NCc4ccc(Cl)cc4)O[C@@H](CO)[C@@H]2O3)c1	-23	75*!	18	-21[16.7 µM]	.	.
COc1ccccc1NC(=O)N(C)C[C@@H]1OCc2cn(nn2)CCCC(=O)N([C@@H](C)CO)C[C@@H]1C	.	.	.	-6[16.7 µM]	.	.
CCOC(=O)C1=C[C@@H](C(C)(C)C)N(S(=O)(=O)c2ccc(OC)cc2)[C@H]1c1ccccc1	12	28	-4	63*	.	.
COc1cccc(CNCCSc2nnnn2C)c1	-28	.	1	-1	-15	-2
C[C@@H]1CN([C@@H](C)CO)C(=O)c2cc(NC(=O)Nc3ccccc3)ccc2O[C@@H](C)CCCCO[C@@H]1CN(C)C(=O)C1CCCCC1	.	0	.	4[16.7 µM]	.	.
COc1ccc([Si](C)(C)[C@@H]2[C@@H](CCn3cc(CCO)nn3)O[C@]3(C(=O)N(Cc4cccc(N5CCOC5=O)c4)c4ccccc43)[C@H]2C)cc1	.	100*	.	-23[16.7 µM]	.	.
O=C(C1CC1)N1CC(=O)N2[C@H](C1)[C@@H](c1ccc(-c3ccccc3F)cc1)[C@@H]2CO	.	11	.	.	.	.
OC(CNCC1CCCO1)Cn1c2ccc(Cl)cc2c2cc(Cl)ccc21 (stereo not given)	-16	.	-5	-2	-36	0
C=CCSc1nc2ccccc2n1C(=O)/C=C/c1ccc(OC)c(OC)c1	98*	.	-19	.	-13	-1
CC1(C(=O)O)CCCN1C(=O)c1cccc(F)c1 (stereo not given)	-6	.	2	-14	.	1
C[C@H](CO)N1C[C@H](C)[C@H](CN(C)CC2CCCCC2)Oc2ccc(NS(=O)(=O)c3ccccc3)cc2C1=O	.	-3	.	22[16.7 µM]	.	.
N#C/C(C(=O)N1CCCC1)=C1/N=C(N)c2ccccc21	-7	108*	4	15	-5	-2

Screens as filed in PubChem BioAssay.
